# Pol beta inh: qHTS Assay for Inhibitors of DNA Polymerase Beta; P06746; Pol beta primer extension/strand displacement, fluorescence kinetic; Potency, µM (titrated, usually from 114 µM), for inactives: at the top dose activity change, negative = inhibition, hits mostly inhibitors; hit rate 1.3% among 340,000; AID 485314, 2010; note: % is set by controls: 0 for no effect and ±100 for the full control effect
#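 Pol beta (10 nM) and compounds were preincubated 15 min at room temperature, then 50 nM substrate (final) started primer extension/strand displacement. Reads were taken at 0 and 10 min; concentration-response data were fitted to a four-parameter Hill equation.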
# Pol iota inh: qHTS for Inhibitors of Polymerase Iota; Potency, µM (doses to about 115 µM), without a hit: at the top dose activity, negative = inhibition, usual class: inhibitors; DNA polymerase iota (Homo sapiens), Q9UNA4; Pol iota fluorescent replication assay, 10 min; hit rate 1% among 390,000
#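 Fluorescent replication assay read twice, at 0 min and 10 min after adding 50 nM (final) substrate. Enzyme (10 nM) and compounds were first incubated 15 min at room temperature; enzyme-free buffer wells were negative controls.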
# TDP1 block: qHTS Assay for Inhibitors of Tyrosyl-DNA Phosphodiesterase (TDP1). Tyrosyl-DNA phosphodiesterase 1 (Homo sapiens), Q9NUW8. recombinant TDP1, AlphaScreen DNA substrate cleavage. Potency, µM (titrated, usually from 130 µM), for the others: top-dose activity change, negative = inhibition, hits mostly inhibitors. hit rate 0.28% among 350,000; note: % is set by controls: 0 for no effect and ±100 for the full control effect; nearly all actives have a fitted effect of over 40% in size
#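 Compounds were preincubated with Tdp1 (1 nM final) for 15 min at room temperature before substrate (15 nM final) started a 5 min reaction; beads (10 ug/ml final) were then added for 10 min before AlphaScreen detection.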
# Pol eta inh: qHTS for Inhibitors of Polymerase Eta; DNA polymerase eta (Homo sapiens), Q9Y253; recombinant Pol eta, fluorescent DNA replication assay; Potency, µM (series often up to 114 µM), for the others: at the highest dose activity change, negative = inhibition, most hits filed as inhibitors; hit rate 1.2% among 390,000; note: % is set by controls: 0 for no effect and ±100 for the full control effect
# Target sequence (Q9Y253 whole entry, looked up): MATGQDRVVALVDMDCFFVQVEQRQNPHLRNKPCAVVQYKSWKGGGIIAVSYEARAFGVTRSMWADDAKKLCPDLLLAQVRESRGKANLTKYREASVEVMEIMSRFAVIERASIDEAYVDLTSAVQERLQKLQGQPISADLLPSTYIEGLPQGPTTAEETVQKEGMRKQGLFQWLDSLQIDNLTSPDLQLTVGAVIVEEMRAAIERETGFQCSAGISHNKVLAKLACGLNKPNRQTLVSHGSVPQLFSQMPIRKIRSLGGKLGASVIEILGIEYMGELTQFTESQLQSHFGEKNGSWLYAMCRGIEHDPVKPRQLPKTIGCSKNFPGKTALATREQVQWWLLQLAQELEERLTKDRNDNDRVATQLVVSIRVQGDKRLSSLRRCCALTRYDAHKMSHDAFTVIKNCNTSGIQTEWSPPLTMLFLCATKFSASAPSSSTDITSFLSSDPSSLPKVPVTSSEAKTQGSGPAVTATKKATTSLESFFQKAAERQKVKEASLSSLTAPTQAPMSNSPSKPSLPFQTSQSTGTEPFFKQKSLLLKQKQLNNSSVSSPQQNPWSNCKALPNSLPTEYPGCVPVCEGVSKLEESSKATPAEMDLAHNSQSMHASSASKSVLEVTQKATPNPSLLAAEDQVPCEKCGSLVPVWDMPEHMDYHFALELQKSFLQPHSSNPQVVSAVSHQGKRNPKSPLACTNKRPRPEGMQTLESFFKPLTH
#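 Pol eta (10 nM) was preincubated with compounds for 15 min at room temperature, after which fluorescent replication substrate (50 nM final) was added to start the reaction. Fluorescence was read kinetically at 0 and 10 min.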
# Pol kappa inh: qHTS for Inhibitors of Polymerase Kappa. DNA polymerase kappa (Homo sapiens), Q9UBT6. purified Pol kappa, fluorescent DNA synthesis assay, 10 min. AID 588579, 2011. hit rate 0.53% among 400,000. Potency, µM (series often up to 107 µM), without a hit: at the highest dose activity, negative = inhibition, usual class: inhibitors; note: % is set by controls: 0 for no effect and ±100 for the full control effect
#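 Kinetic fluorescence screen: compound preincubated 15 min RT with 10 nM enzyme; 50 nM substrate (final) initiates; reads at 0/10 min.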
# Numbers without * were called inactive; u = inconclusive; x = no result given; [ ] = dose if it differs, or a comment. Hits are enriched below; roughly 2.4% of the tested compounds scored in any of these assays. Calls come from the whole dose curve; as a rule, active = well fitted curve in the direction sought with a large enough effect; inconclusive = small, poorly fitted or top-dose-only effect, or another doubt; inactive = no such curve, though single readings can be large; an effect the other way counts as inactive or inconclusive. Potency is the fitted concentration of half-maximal effect.
SMILES,Pol beta inh,Pol iota inh,TDP1 block,Pol eta inh,Pol kappa inh
COc1cccc(NS(=O)(=O)c2ccc3[nH]cc(C(=O)N(C)Cc4ccco4)c(=O)c3c2)c1,u,79µM*,-4%,u,u
O=C1N=c2ccc([N+](=O)[O-])cc2=C1c1sc(=O)[nH]c1O,1%,15%,6%,-19%,89µM*
CC1=C(c2ccc(C(C)C)cc2)S(=O)(=O)NC1=NCc1ccccc1Br,-24%,-3%,3%,-3%,-2%
Cc1ccc(-c2nc3ccccc3[nH]2)cc1NC(=O)COc1cccc(C)c1C,27%,89µM*,-2%,-1%,-36%
CCc1nnc(N/N=C/c2cc(Br)c(O)cc2O)n1N,0%,8.9µM*,6%,-13%,1%
O=C(Nc1cccc(-c2nc3cccnc3s2)c1)C1c2ccccc2Oc2ccccc21,-15%,-74%,u,8.9µM*,-6%
CCOc1ccc(Nc2cc(C)nc3nc(C)nn23)cc1,15%,-2%,1%,-13%,4%
NC(CO)C(=O)NNCc1ccc(O)c(O)c1O (centres undefined),u,32µM*,u,1%,2%[60.1 µM]
COCCN1C(=O)/C(=C/c2ccc(OCc3ccc(C(=O)O)cc3)c(OC)c2)SC1=Nc1ccccc1,50µM*,5%,5%,28µM*,-3%
O=C(NCc1ccc2c(c1)CCN2C(=O)c1ccccc1)c1ccco1,42%,-1%,1%,-16%,-6%[60.1 µM]
CCOc1cc(/C=C2/C(=N)N3C(=NC2=O)SN=C3S(=O)(=O)CC)ccc1OC(=O)c1ccco1,-9%,u,6%,79µM*,4%
C=CC(C)=C[C@@]1(C)SC(=O)C(C)=C1O,x,x,x,x,-8%[60.1 µM]
COc1ccc2c(COC(=O)c3ccc(C)c(S(=O)(=O)N4CCOCC4)c3)cc(=O)oc2c1,x,u,x,14µM*,-8%
COc1ccc(C2C=C(c3ccccc3)Nc3nc(NS(=O)(=O)c4ccc(Cl)cc4)nn32)cc1 (centres undefined),12%,28%,9%,89µM*,1%
O=C(Nc1cccc(C(=O)O)c1)/C(=C/c1ccc([N+](=O)[O-])cc1)NC(=O)c1ccccc1,7%,-21%,1%,-8%,-9%
CN(CC(=O)O)c1ccc(C=O)cc1,x,-16%,x,x,-17%
O=C(Nc1ccc(NC(=O)c2ccc(Br)cc2)c(Cl)c1)c1ccc(Br)cc1,0%,35%,2%[12.3 µM],-7%,-24%
O=C1CCc2cc(S(=O)(=O)NCc3ccccc3)ccc2N1,x,x,1%,x,x
CC(NC(=O)COC(=O)/C=C/c1ccc([N+](=O)[O-])cc1)c1ccccc1 (centres undefined),29%,89µM*,1%,-35%,u
O=C(CSc1nc2c([nH]c3ccccc32)c(=O)n1-c1ccc(F)cc1)NCc1ccc(F)cc1,-2%,u,7%,0%,3%[60.1 µM]
Cc1nnc(N/N=C/c2cccc(OCc3ccc(Cl)c(Cl)c3)c2)n1N,-8%,6.3µM*,8%,u,-6%
COc1cccc(C(=O)/C=C/Nc2ccc(S(=O)(=O)Nc3cnc4ccccc4n3)cc2)c1,3%,u,1%,16µM*,-14%
Cc1ccc(OCC(=O)Nc2ccc(N3CCN(C(=O)c4ccco4)CC3)cc2)cc1C,1%,89%,4%,-22%,-11%
Cc1ccc2nc(-c3ccc(NC(=O)CSc4ccccc4)cc3)[nH]c2c1,22µM*,35µM*,0%,-11%,-4%[60.1 µM]
CCN1CCN(c2cc(C)c3cc(NC(=O)c4ccc(OC)c(OC)c4)ccc3n2)CC1,8.9µM*,u,3%,u,u
SMILES,Pol beta inh,Pol iota inh,TDP1 block,Pol eta inh,Pol kappa inh
O=C(CCCN1C(=O)/C(=C\c2cccs2)SC1=S)Nc1ccc(O)cc1C(=O)O,-29%,16%,13%,-9%,-4%
CCOC(=O)c1c(C)oc2nc(C)nc(NCCCN3CCN(c4cccc(C)c4)C(C)C3)c12 (centres undefined),-24%,89µM*,-1%,-28%,u
O=C(O)c1cc2nccc(-c3ccco3)n2n1,0%,u,x,18µM*,u
O=C(Nc1c(C(=O)N2CCN(c3ccccc3)CC2)oc2ccccc12)c1ccc(Br)o1,-19%,27%,6%,-11%,-5%
CCOCCn1c(=O)c2c(nc3n2CCN3c2ccc(C)c(C)c2)n(C)c1=O,20µM*,u,u,-11%,-7%
COc1ccc(CC(=O)OC(C)C(=O)c2ccc(C)cc2)cc1 (centres undefined),-12%,u,79µM*,-15%,-5%
C/C=C1\C(OC2OC(CO)C(O)C(O)C2O)OC=C(C(=O)OC)C1CC(=O)OCC1C(C)C(OC(=O)CC2C(C(=O)OC)=COC(OC3OC(CO)C(O)C(O)C3O)/C2=C\C)CC1C(CO)CO (centres undefined),25µM*,79µM*,-6%,u,79µM*
O=C(O)c1cc(N=Nc2ccc(O)c(C(=O)O)c2)ccc1O,x,x,x,x,3%[19.4 µM]
O=C(c1cc2cc([N+](=O)[O-])ccc2oc1=O)n1cccn1,32µM*,u,-3%,32µM*,79µM*
CC(/C=N/NC(=O)c1ccncc1)=C\c1ccccc1,5%,-4%,6%,0%,-23%
CC(C)CN(C(=O)COC(=O)c1ccc(C#N)cc1)C1CCS(=O)(=O)C1 (centres undefined),x,77%,2%,-9%,-9%
CCc1ccc(NC(=O)CS(=O)CC(=O)Nc2ccc(N3CCOCC3)cc2)cc1 (centres undefined),22µM*,u,50µM*,u,-11%
CCOC(=O)C12CC1/C(=N\O)c1ccccc1O2 (centres undefined),x,x,9%,x,-11%[19.4 µM]
O=C(Cc1n[nH]c(=O)c2ccccc12)OCC(=O)c1ccccc1Cl,x,1%,-4%[0.505 µM],1%,-1%
COc1ccc(CN2CCN(C(=O)c3cccc(OC)c3OC)CC2)cc1OC,3%,100%,-5%,-3%,-6%
CCCc1nn2c(=O)cc(COc3cccc(NC(=O)c4ccco4)c3)nc2s1,-13%,-25%,0%,u,-15%
Nc1c(C(=O)Nc2ccc(Br)cc2)sc2nc(-c3ccncc3)ccc12,-19%,u,22µM*,-28%,9%
O=C(N/N=C/C=C\c1ccco1)c1cccs1,22µM*,25µM*,1%,u,u
Cc1sc2ncnc(SCC(=O)NC(=O)NCc3ccco3)c2c1C,11µM*,u,45µM*,89µM*,u
CCS(=O)(=O)N1Cc2ccccc2CC1C(=O)Nc1nnc(SCc2ccc(C#N)cc2)s1 (centres undefined),10µM*,u,8%,u,u
CCc1ccc(/C=C2\SC(=S)N(CCCC(=O)Nc3ccccc3C(=O)O)C2=O)cc1,u,71µM*,9%,u,5%
COc1ccccc1NC(=O)CSc1oc(-c2ccccc2)nc1S(=O)(=O)c1ccccc1,-11%,-9%,3%,-7%,-11%
COc1cc(/C=C2\C(=O)N(c3ccc(S(N)(=O)=O)cc3)N=C2C)ccc1OC(=O)c1ccco1,u,2.5µM*,u,-13%,1%
